TEAD-YAP inh – TEAD-YAP interaction inhibition; HEK-TIYL cells, TEAD-Gal4/YAP UAS-luciferase luminescence; inhibition, % at 9.12 µM; actives 1.4% (n = 640,000); in the data active means inhibition above about 32%;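 further: 0% = median of test compound wells and 100% = reference inhibitor wells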
MITF inh – human MITF inhibition, primary screen | O75030 | AID 1259374 | AlphaScreen MITF homodimerization, bead proximity signal | inhibition, % at 2.6 µM | actives 0.91% (n = 650,000); in the data active means inhibition above about 50%;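 further: 0% = vehicle wells with protein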
GPR151 ag – human GPR151 activation | Q8TDV0 | PathHunter beta-arrestin GPR151 cells, luminescence | activation, % at 11.2 µM | actives 1% (n = 650,000); in the data active means activation above about 4.9%;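 further: 0% = median of compound wells and 100% = cells with positive control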
FBW7 act – human FBW7 E3 ligase activation, primary screen; Q969H0; AlphaScreen FBW7–phospho-cyclin E peptide binding, activator screen; normalized activity (activation), % at 26.1 µM; actives 0.13% (n = 650,000); AID 1259310; in the data active means normalized activity above about 1.9%;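 further: purified mutant Fbw7 with reduced substrate affinity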
Target sequence (Q969H0 whole entry, looked up): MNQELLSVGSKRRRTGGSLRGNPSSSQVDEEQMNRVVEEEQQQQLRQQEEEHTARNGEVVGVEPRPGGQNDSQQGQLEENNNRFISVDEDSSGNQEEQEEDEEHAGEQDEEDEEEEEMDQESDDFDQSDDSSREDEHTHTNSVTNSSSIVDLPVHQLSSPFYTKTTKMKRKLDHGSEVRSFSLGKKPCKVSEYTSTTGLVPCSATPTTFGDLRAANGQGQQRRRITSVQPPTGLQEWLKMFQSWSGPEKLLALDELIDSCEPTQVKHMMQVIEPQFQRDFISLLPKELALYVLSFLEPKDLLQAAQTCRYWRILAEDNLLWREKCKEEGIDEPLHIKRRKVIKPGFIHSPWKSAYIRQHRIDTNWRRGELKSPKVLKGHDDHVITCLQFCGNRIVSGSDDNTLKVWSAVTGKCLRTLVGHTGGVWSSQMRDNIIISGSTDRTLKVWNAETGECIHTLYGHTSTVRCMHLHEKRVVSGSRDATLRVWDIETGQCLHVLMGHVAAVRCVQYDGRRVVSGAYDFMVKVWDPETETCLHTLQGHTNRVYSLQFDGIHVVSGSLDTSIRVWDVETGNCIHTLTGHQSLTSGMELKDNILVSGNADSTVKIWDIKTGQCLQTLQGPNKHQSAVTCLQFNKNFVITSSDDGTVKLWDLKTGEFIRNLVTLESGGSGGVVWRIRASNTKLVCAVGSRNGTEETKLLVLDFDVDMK
An asterisk follows results filed as active; ! = not active in a repeat. Hits are enriched below; roughly 3.5% of the tested compounds scored in any of these assays.

SMILES	TEAD-YAP inh	MITF inh	GPR151 ag	FBW7 act
Cc1ccc(S(=O)(=O)Nc2ccccc2C(=O)N2CCc3ccccc3C2)cc1	-1	-22	0	0
C/C(O)=C/c1nc2cccnc2nc1/C=C(/C)O	7	73*	-1	0
O=C(N/N=C\c1ccc(O)cc1O)c1ccccn1	17	65*	-5	-1
O=C1CCCC2=C1C(c1cccc(O)c1)NC(=S)N2 (centres undefined)	65*	-22	1	0
O=C1NC(=S)N/C1=C\C=C\c1ccc([N+](=O)[O-])o1	89*	78*	2	0
COc1ccc(-c2nnc(SCC(=O)c3ccccc3F)o2)cc1	-21	13	-1	0
COCCNc1ncnc2ccccc12	16	0	1	0
CCOC(=O)c1c(NC(=O)COc2ccccc2)sc(C)c1C	0	11	-1	1
CC1(c2cccc(Cc3cccc(C4(C)CCCCC4)c3O)c2O)CCCCC1	6	12	-2	0
N=C1S/C(=C\c2ccc(-c3ccc(Cl)c(C(F)(F)F)c3)o2)C(=O)N1c1nccs1	-1	16	0	0
COc1ccc(-n2nc(C(=O)NCC(=O)Nc3cc(OC)c(OC)c(OC)c3)c3ccccc3c2=O)cc1Cl	50*	-1	2	0
Cc1ccc(C(=O)C2CCN(CC(=O)Nc3cccc(C(=O)O)c3)CC2)cc1	5	-7	0	0
CC1(C)CC(=O)C=C(NNC(=O)COc2ccccc2)C1	5	15	-1	1.9*!
COC(=O)Cc1nc(N2CCN(Cc3ccc4c(c3)OCO4)CC2)c2c(C)c(C)sc2n1	10	-1	-2	0
COc1ccc2nc(C)cc(Nc3ccc(Oc4ccc(Cl)cc4)c(Cl)c3)c2c1	44*	0	0	0
O=C(c1ccccc1Br)N1CCN=C1SCc1cccnc1	-24	-5	0	0
CN(Cc1ccccc1)C1=CC(=[N+]2CCCC2)CC(C)(C)C1	80*	-3	1	0
COc1ccccc1N1CCN(CCCNC(=O)Nc2ccc(Br)cc2)CC1	3	-12	-1	2.9*
Oc1cccc(-c2cnc3c(Nc4ccccc4)nccn23)c1	3	-12	-3	0
Nc1cccc2c1C(=O)c1c(oc3c1ccc1ccccc13)C2=O	78*	-3	-2	0
N#CC1=C(N)Oc2cc(N)ccc2C1c1ccc(C(F)(F)F)cc1 (centres undefined)	6	10	0	0
N#Cc1c(NC(=O)c2ccccc2I)sc2c1CCCC2	49*	9	1	0
O=C(Cn1nc(-c2ccc(Cl)cc2)ccc1=O)NC1CC1	-2	2	0	0
c1ccc(Nc2nc(Nc3ccncn3)nc3c2ncn3-c2ccsc2)cc1	-61	1	3	0
COC(=O)c1ccc2nc(C)cc(Nc3ccc(OC)cc3)c2c1	-6	5	0	0
SMILES	TEAD-YAP inh	MITF inh	GPR151 ag	FBW7 act
N[C@H](Cc1ccc(F)c(F)c1)c1nc2ccc(-c3cn[nH]c3)cc2c(=O)[nH]1	76*	15	1	-1
COc1cccc(CNC(=O)c2nc3ccc(-c4ncnc5[nH]ccc45)cc3c(=O)[nH]2)c1	-9	-3	1	0
CCOc1ccc(/C=C2/NC(=O)N(CC(=O)Nc3cccc(C)c3)C2=O)c(OCC)c1	5	1	0	2.8*
Cc1ccccc1C(=O)Nc1sc2c(c1C(=O)O)CCC(C(C)(C)C)C2 (centres undefined)	13	-7	0	0
CCN(CC)CCNC(=O)c1ncoc1-c1ccc(F)cc1	5	6	-1	0
COc1ccccc1C(=O)NNC(=O)c1cccc(O)c1	79*	0	-2	0
Cc1cc(C)n(C(=C(/C(Cl)=C(/Cl)Br)[N+](=O)[O-])n2nc(C)cc2C)n1	42*	14	0	0
CCCNc1nc(-c2ccc(N3CCOCC3)nc2)nc2c1ncn2Cc1ccc(C(F)(F)F)cc1	2	-3	0	0
Cc1ccc(-c2nc(N)sc2-c2ccc([N+](=O)[O-])cc2)cc1	37*	11	1	0
Cc1cccc(/C=N/NC(=O)c2ccccn2)c1O	55*	13	-6	-2
O=C(NCCOc1cccc2ccccc12)C(CO)(CO)CO	-35	3	0	0
CCc1nc2sc(C(=O)OC)c(N)c2c2c1CCCC2	-4	-15	1	0
COc1cc(N2CCOCC2)ccc1Nc1cc(Nc2ccccc2C(N)=O)c(C(F)F)cn1	-11	-5	0	0
O=C(Nc1cc([N+](=O)[O-])ccc1F)c1ccc(Br)cc1	39*	-9	3	0
CCOc1ccccc1C(=O)Nc1ccccc1C(=O)OC	53*	-9	2	0
CN(C)N1C(N)=C(C#N)C(c2ccccc2Cl)C2=C1CC(c1ccccc1)CC2=O (centres undefined)	39*	-10	-2	0
Cc1cc(N2CCCCC2)nc(NCCNC(=O)Nc2ccc(F)cc2F)n1	37*	0	-2	0
O=C1CSc2ccc(C(=O)NC3CCCc4ccccc43)cc2N1 (centres undefined)	58*	2	-1	0
Cc1cc(OC(=O)C(C)C)cc2c1C(=O)/C(=C/c1cccnc1)O2	63*	-4	-8	0
CCN(CC)c1ccc(/C=N/NC(=O)c2nonc2N)cc1	46*	-19	-4	0
C/C(=N\N=C1/NC(=O)C(CC(=O)O)S1)c1ccc2ccccc2c1O (centres undefined)	-7	83*	4	0
NC(C(=O)Nc1ccc(-c2ncnc3[nH]ccc23)cc1)c1ccc(Cl)cc1 (centres undefined)	57*	17	0	0
O=C(O)COc1cc([N+](=O)[O-])cc2cccnc12	-4	16	3	-1
CC(=O)c1cccc(NC(=O)C(C)Oc2ccc(C)cc2)c1 (centres undefined)	10	15	2	0
CCN1C(=O)/C(=C\c2cc(C)n(-c3ccc(Cl)cc3)c2C)C(C(=O)OC)=C1C	-5	23	1	7.3*
SMILES	TEAD-YAP inh	MITF inh	GPR151 ag	FBW7 act
CC(C)C(=O)N1CCN(c2ccc(NC(=O)c3ncn[nH]3)cc2)CC1	-2	4	-4	-1
COc1cccn2c(C(=O)N3CCCC3)c(C(F)(F)F)nc12	9	2	0	0
O=C(/C=C/c1ccc(Br)cc1)Nn1c(-c2ccccc2F)nc2ccccc2c1=O	-5	4	-2	0
Cc1nc2nc(-c3cccs3)cn2nc1C	-23	6	-5	0
CNC(=O)c1ccccc1Nc1cc(Nc2ccc3c(c2)OCO3)ncc1C(F)(F)F	41*	-7	0	0
COc1ccc(/C(O)=C2/C(=O)C(=O)N(CCCN(C)C)C2c2ccc(Br)cc2)cc1 (centres undefined)	11	19	0	1

High-throughput results from PubChem.
